Experimental findings from PubChem BioAssay (NCI) are described below.

Experiment [1] in a line: NCI Yeast Anticancer Drug Screen. Data for the rad50 strain (AID 155).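 Note: 0% = growth of vehicle-only cultures of the same strain.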 The following applies: S. cerevisiae rad50 strain growth inhibition, active compounds read high. The procedure, abridged: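 Yeast carrying a defined DNA repair defect were exposed to test compounds, and growth was compared with vehicle-treated controls to give percent inhibition.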
Experiment [2] is described as follows: NCI Yeast Anticancer Drug Screen. Data for the mec2-1 strain (AID 157). The following applies: S. cerevisiae mec2-1 strain, active compounds read high. The essentials: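 Using mec2-1 yeast: add compound, measure growth, express inhibition versus vehicle-treated cultures.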
The nature of experiment [3]: NCI Yeast Anticancer Drug Screen. Data for the sgs1 mgt1 strain (AID 161).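 Note: 0% = growth of cultures given vehicle only.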 The conditions noted are these: S. cerevisiae sgs1 mgt1 strain, active compounds read high. The procedure, abridged:
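Compounds are added to genetically altered yeast, and growth is compared with cultures given vehicle alone to give percent inhibition.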

Experiment [4] can be described thus: NCI Yeast Anticancer Drug Screen. Data for the cln2 rad14 strain (AID 165).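 Note: 0% = growth equal to vehicle treated cultures.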 The conditions noted are these: S. cerevisiae cln2 rad14 strain, active compounds read high. The essentials:
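Yeast strain cln2 rad14, bearing defects in cell cycle control and DNA repair, serves as the test system; values reflect growth inhibition compared with vehicle.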

The nature of experiment [5]: NCI Yeast Anticancer Drug Screen. Data for the bub3 strain (AID 167). The following applies: S. cerevisiae bub3 mutant strain, active compounds read high. The procedure, abridged:
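Compounds were applied to a genetically altered yeast strain carrying a cell-cycle control defect. Growth inhibition was scored against vehicle-treated controls.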

A short description of experiment [6]: NCI Yeast Anticancer Drug Screen. Data for the mlh1 rad18 strain (AID 175). The following applies: S. cerevisiae mlh1 rad18 strain growth inhibition, active compounds read high. The procedure, abridged:
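Steps: expose repair-defective yeast to compound; measure growth; express inhibition against vehicle-treated controls.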

The mark [7] stands for this setting: at 5.0 µM (retest, dose inferred, filed as 0.5).
The mark [8] stands for this setting: at 50.0 µM (retest, dose inferred, filed as 5.0).

The panel holds about 79,000 compounds, 15% with a hit somewhere; the sample as a whole holds those more often. A number with no mark means an inactive call. Activity calls are given as the source filed them. Cut-off read from the data, not from the text of the source: active = growth inhibition above about 70%; inactive = the rest.

Take `COc1ccccc1NC(=O)c1ccccc1F`: the growth inhibition in experiment [1] (setting [7]) is -154%; in experiment [1] (setting [8]), 41%; in experiment [1] (at 50.0 µM) it was -2.5%; in experiment [2] (setting [7]), -47%; in experiment [2] (setting [8]) it was -41%; in experiment [2] (at 50.0 µM), 10.7%. In addition, the growth inhibition in experiment [3] (setting [7]) is -61%; in experiment [3] (setting [8]), -17%; in experiment [3] (at 50.0 µM), 0.2%; in experiment [4] (setting [7]) it was -60%; in experiment [4] (setting [8]), -72%; in experiment [4] (at 50.0 µM), 4.65%. Also, the growth inhibition is -70% in experiment [5] (setting [7]); 9% in experiment [5] (setting [8]); -3.5% in experiment [5] (at 50.0 µM); -147% in experiment [6] (setting [7]); -43% in experiment [6] (setting [8]); -9.6% in experiment [6] (at 50.0 µM).
Consider `CCc1cccc(CC)c1NC(=O)C(C#N)C1=C(Cl)C(=O)c2ccccc2C1=O` (configuration not stated), for which the growth inhibition was 63% in experiment [1] (setting [7]); 97% (active) in experiment [1] (setting [8]); 89.8% (active) in experiment [1] (at 50.0 µM); 92% (active) in experiment [2] (setting [7]); 98% (active) in experiment [2] (setting [8]); 93.5% (active) in experiment [2] (at 50.0 µM). Also, the growth inhibition was 73% (active) in experiment [3] (setting [7]); 99% (active) in experiment [3] (setting [8]); 90% (active) in experiment [3] (at 50.0 µM); 36% in experiment [4] (setting [7]); 99% (active) in experiment [4] (setting [8]); 91.3% (active) in experiment [4] (at 50.0 µM). Also, the growth inhibition was 67% in experiment [5] (setting [7]); 99% (active) in experiment [5] (setting [8]); 92.1% (active) in experiment [5] (at 50.0 µM); 75% (active) in experiment [6] (setting [7]); 96% (active) in experiment [6] (setting [8]); 90.5% (active) in experiment [6] (at 50.0 µM).
Consider `CC1CCN(CCOC(=O)C(c2ccccc2)C2C=CCCC2)C1C` (configuration not stated), for which the growth inhibition in experiment [1] (setting [7]) was 16%; in experiment [1] (setting [8]), 59%; in experiment [1] (at 50.0 µM) it was 81.1% (active); in experiment [2] (setting [7]) it was 45%; in experiment [2] (setting [8]), 71% (active); in experiment [2] (at 50.0 µM), 58.9%. Moreover, the growth inhibition in experiment [3] (setting [7]) was 53%; in experiment [3] (setting [8]), 80% (active); in experiment [3] (at 50.0 µM), 84.5% (active); in experiment [4] (setting [7]), 16%; in experiment [4] (setting [8]), 53%; in experiment [4] (at 50.0 µM) it was 86.9% (active). Also, the growth inhibition is 16% in experiment [5] (setting [7]); 50% in experiment [5] (setting [8]); 62% in experiment [5] (at 50.0 µM); 54% in experiment [6] (setting [7]); 78% (active) in experiment [6] (setting [8]); 77.5% (active) in experiment [6] (at 50.0 µM).
As for `CCCCCCCCN1C(=O)c2ccccc2S1(=O)=O`, the growth inhibition in experiment [1] (setting [7]) was -2%; in experiment [1] (setting [8]), 95% (active); in experiment [1] (at 50.0 µM) it was 22.9%; in experiment [2] (setting [7]), -4%; in experiment [2] (setting [8]), 96% (active); in experiment [2] (at 50.0 µM), 32.1%. Also, the growth inhibition in experiment [3] (setting [7]) is -2%; in experiment [3] (setting [8]), 94% (active); in experiment [3] (at 50.0 µM), 73.8% (active); in experiment [4] (setting [7]), -17%; in experiment [4] (setting [8]) it was 95% (active); in experiment [4] (at 50.0 µM) it was -27.6%. The growth inhibition is 25% in experiment [5] (setting [7]); 96% (active) in experiment [5] (setting [8]); 89.2% (active) in experiment [5] (at 50.0 µM); -2% in experiment [6] (setting [7]); 95% (active) in experiment [6] (setting [8]); 76.2% (active) in experiment [6] (at 50.0 µM).
Turning to `COC(=O)C(Sc1ccc(Cl)cc1)C1SC(=S)N(C)C1=O` (configuration not stated), the growth inhibition in experiment [1] (setting [7]) is 34%; in experiment [1] (setting [8]), 99% (active); in experiment [1] (at 50.0 µM), 62%; in experiment [2] (setting [7]), 19%; in experiment [2] (setting [8]) it was 99% (active); in experiment [2] (at 50.0 µM), 41.5%. The growth inhibition in experiment [3] (setting [7]) is 21%; in experiment [3] (setting [8]), 99% (active); in experiment [3] (at 50.0 µM), 65.9%; in experiment [4] (setting [7]), 27%; in experiment [4] (setting [8]), 99% (active); in experiment [4] (at 50.0 µM), 37.2%. Moreover, the growth inhibition in experiment [5] (setting [7]) is 15%; in experiment [5] (setting [8]) it was 99% (active); in experiment [5] (at 50.0 µM), 84.8% (active); in experiment [6] (setting [7]) it was 38%; in experiment [6] (setting [8]), 98% (active); in experiment [6] (at 50.0 µM), 58%.
For the molecule `CCS/C(SC)=C(/c1ccccc1)[P+](c1ccccc1)(c1ccccc1)c1ccccc1`, the growth inhibition in experiment [1] (setting [7]) is 98% (active); in experiment [1] (setting [8]) it was 99% (active); in experiment [1] (at 50.0 µM), 90.6% (active); in experiment [2] (setting [7]), 99% (active); in experiment [2] (setting [8]), 100% (active); in experiment [2] (at 50.0 µM), 94.3% (active). The growth inhibition in experiment [3] (setting [7]) was 99% (active); in experiment [3] (setting [8]), 99% (active); in experiment [3] (at 50.0 µM) it was 91.6% (active); in experiment [4] (setting [7]), 98% (active); in experiment [4] (setting [8]), 99% (active); in experiment [4] (at 50.0 µM), 91.5% (active). The growth inhibition in experiment [5] (setting [7]) was 99% (active); in experiment [5] (setting [8]), 100% (active); in experiment [5] (at 50.0 µM) it was 91% (active); in experiment [6] (setting [7]) it was 98% (active); in experiment [6] (setting [8]), 99% (active); in experiment [6] (at 50.0 µM), 91.8% (active).
For the molecule `C/C(=N\NC(=S)N1CCCCCC1)c1ccccn1`, the growth inhibition in experiment [1] (setting [7]) was 88% (active); in experiment [1] (setting [8]), 99% (active); in experiment [1] (at 50.0 µM), 91.5% (active); in experiment [2] (setting [7]) it was 86% (active); in experiment [2] (setting [8]), 99% (active); in experiment [2] (at 50.0 µM) it was 92.6% (active). The growth inhibition in experiment [3] (setting [7]) was 77% (active); in experiment [3] (setting [8]) it was 99% (active); in experiment [3] (at 50.0 µM) it was 92.3% (active); in experiment [4] (setting [7]), 67%; in experiment [4] (setting [8]) it was 98% (active); in experiment [4] (at 50.0 µM), 89.7% (active). The growth inhibition in experiment [5] (setting [7]) was 87% (active); in experiment [5] (setting [8]) it was 99% (active); in experiment [5] (at 50.0 µM), 92.1% (active); in experiment [6] (setting [7]), 90% (active); in experiment [6] (setting [8]), 98% (active); in experiment [6] (at 50.0 µM), 92% (active).
Consider `C/C(=N/O)c1ccc2c(c1)C(C)c1ccccc1-2` (configuration not stated), for which the growth inhibition in experiment [1] (setting [7]) is -147%; in experiment [1] (setting [8]), -142%; in experiment [1] (at 50.0 µM) it was 35.2%; in experiment [2] (setting [7]), -53%; in experiment [2] (setting [8]), -54%; in experiment [2] (at 50.0 µM) it was 45.9%. Further, the growth inhibition in experiment [3] (setting [7]) was -59%; in experiment [3] (setting [8]), -65%; in experiment [3] (at 50.0 µM), 34.5%; in experiment [4] (setting [7]) it was -60%; in experiment [4] (setting [8]) it was -66%; in experiment [4] (at 50.0 µM), 77.4% (active). For the same molecule, the growth inhibition in experiment [5] (setting [7]) is -62%; in experiment [5] (setting [8]), -54%; in experiment [5] (at 50.0 µM), 78.2% (active); in experiment [6] (setting [7]), -113%; in experiment [6] (setting [8]), -103%; in experiment [6] (at 50.0 µM), 75% (active).
Regarding `CN1CCCN(C)C1c1cc([N+](=O)[O-])ccc1O`, the growth inhibition in experiment [1] (setting [7]) was 25%; in experiment [1] (setting [8]), 95% (active); in experiment [1] (at 50.0 µM), 49.5%; in experiment [2] (setting [7]), 3%; in experiment [2] (setting [8]), 92% (active); in experiment [2] (at 50.0 µM), 98.2% (active). The growth inhibition in experiment [3] (setting [7]) was 7%; in experiment [3] (setting [8]), 96% (active); in experiment [3] (at 50.0 µM), 97.7% (active); in experiment [4] (setting [7]), 11%; in experiment [4] (setting [8]), 93% (active); in experiment [4] (at 50.0 µM), 87.3% (active). Also, the growth inhibition was -6% in experiment [5] (setting [7]); 95% (active) in experiment [5] (setting [8]); 96.8% (active) in experiment [5] (at 50.0 µM); 7% in experiment [6] (setting [7]); 99% (active) in experiment [6] (setting [8]); 98.9% (active) in experiment [6] (at 50.0 µM).
